The record followed here is PubChem BioAssay (NCATS).

Records with an inconclusive call do not appear. The source made the active and inactive calls. Unless noted, calls follow the shape of the dose curve; as a rule, active = well fitted curve in the direction sought with a large enough effect; inconclusive = small, poorly fitted or top-dose-only effect, or another doubt; inactive = no such curve, though single readings can be large; an effect the other way counts as inactive or inconclusive. Where a SMILES comes first, the peptide text is derived from it. The star is where a group is joined. Hexanoyl = CCCCCC(=O)*

Experiment [1] concerns the target Calcium and integrin-binding protein 1 (Homo sapiens) (UniProt Q99828). Description: Primary qHTS for Identification of Calcium Integrin Binding Protein 1 (CIB1) Competitor (AID 1508620).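 Also: GST tagged CIB1 binding a fluorescein labelled alphaIIb integrin peptide tracer; top concentration of the series differs between compounds.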 Summed up:
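CIB1-GST (1 uM final) and compound incubated 15 min at room temperature before adding FITC-alphaIIb peptide tracer (100 nM final). Competition for binding read by fluorescence polarization (ex 480, em 540) after another 15 min at room temperature.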
In general terms: Quantitative high-throughput screening tests each substance at several concentrations.

The target in experiment [2] is Cytochrome P450 2D6 (Homo sapiens) (UniProt P10635). The experiment can be described thus: Cytochrome P450 family 2 subfamily D member 6 (CYP2D6) small molecule antagonists: luciferase biochemical (cell-free) qHTS assay (AID 1645840; active = well fitted curve in the direction sought with a large enough effect in the repeat runs; an effect the other way counts as inactive or inconclusive; also: nearly all actives have a fitted effect of over 55% in size; also: potency is read from the fitted curve at half-maximal effect). Summed up: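 P450-Glo luminescent screen: recombinant CYP2D6 enzyme–proluciferin substrate mix preincubated with compound 10 min at room temperature, then NADPH regeneration added for 1 h at room temperature. Detection reagent added for 20 min; luciferin light read as relative luminescence units.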
Sequence of Cytochrome P450 2D6 (Homo sapiens) (P10635 whole entry, looked up): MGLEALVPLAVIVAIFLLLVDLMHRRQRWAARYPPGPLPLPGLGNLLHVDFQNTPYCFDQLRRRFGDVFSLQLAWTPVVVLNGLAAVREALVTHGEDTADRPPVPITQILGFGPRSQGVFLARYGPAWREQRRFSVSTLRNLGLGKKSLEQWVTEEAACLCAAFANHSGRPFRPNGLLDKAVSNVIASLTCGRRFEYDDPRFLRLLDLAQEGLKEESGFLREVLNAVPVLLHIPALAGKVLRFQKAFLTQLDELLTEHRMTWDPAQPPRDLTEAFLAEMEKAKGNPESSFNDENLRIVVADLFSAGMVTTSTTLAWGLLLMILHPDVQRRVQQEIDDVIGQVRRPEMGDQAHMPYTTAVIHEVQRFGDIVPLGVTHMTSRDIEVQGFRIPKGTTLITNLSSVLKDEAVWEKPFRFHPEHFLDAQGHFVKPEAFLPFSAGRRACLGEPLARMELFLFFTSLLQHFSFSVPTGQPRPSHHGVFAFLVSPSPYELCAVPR

In experiment [3] the target is Cytochrome P450 2C9 (Homo sapiens) (UniProt P11712). Description: Cytochrome P450 family 2 subfamily C member 9 (CYP2C9) small molecule antagonists: luciferase biochemical (cell-free) qHTS assay (AID 1645842; active = well fitted curve in the direction sought with a large enough effect in the repeat runs; an effect the other way counts as inactive or inconclusive; also: nearly all actives have a fitted effect of over 55% in size; also: potency is read from the fitted curve at half-maximal effect). Summed up:
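Luminescence, after 20 min with luciferin detection reagent, reflected CYP2C9 turnover during a 1 h NADPH-driven reaction at 37C. Enzyme-substrate mix contained 0.4% bovine serum albumin and was preincubated with compound 10 min at room temperature.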

A short description of experiment [4]: Primary qHTS for inhibitors of nuclear receptor binding SET domain protein 2 (NSD2) in an isogenic RCH-ACV NSD2 p.E1099K mutant (9B) (AID 1645876). Also: nearly all actives have a fitted effect of over 70% in size. Also: potency is read from the fitted curve at half-maximal effect.
A short description of experiment [5]: Primary qHTS for inhibitors of nuclear receptor binding SET domain protein 2 (NSD2) in an RCH-ACV wild type WT cells (2C) (AID 1645877). Also: nearly all actives have a fitted effect of over 70% in size. Also: potency is read from the fitted curve at half-maximal effect.

Sequence of Calcium and integrin-binding protein 1 (Homo sapiens) (Q99828 whole entry, looked up): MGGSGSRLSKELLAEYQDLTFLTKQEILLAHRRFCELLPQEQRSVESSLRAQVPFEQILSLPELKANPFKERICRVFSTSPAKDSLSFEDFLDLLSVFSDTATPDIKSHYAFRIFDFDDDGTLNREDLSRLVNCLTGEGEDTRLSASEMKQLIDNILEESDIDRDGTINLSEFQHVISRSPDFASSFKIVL
Sequence of Cytochrome P450 2C9 (Homo sapiens) (P11712 whole entry, looked up): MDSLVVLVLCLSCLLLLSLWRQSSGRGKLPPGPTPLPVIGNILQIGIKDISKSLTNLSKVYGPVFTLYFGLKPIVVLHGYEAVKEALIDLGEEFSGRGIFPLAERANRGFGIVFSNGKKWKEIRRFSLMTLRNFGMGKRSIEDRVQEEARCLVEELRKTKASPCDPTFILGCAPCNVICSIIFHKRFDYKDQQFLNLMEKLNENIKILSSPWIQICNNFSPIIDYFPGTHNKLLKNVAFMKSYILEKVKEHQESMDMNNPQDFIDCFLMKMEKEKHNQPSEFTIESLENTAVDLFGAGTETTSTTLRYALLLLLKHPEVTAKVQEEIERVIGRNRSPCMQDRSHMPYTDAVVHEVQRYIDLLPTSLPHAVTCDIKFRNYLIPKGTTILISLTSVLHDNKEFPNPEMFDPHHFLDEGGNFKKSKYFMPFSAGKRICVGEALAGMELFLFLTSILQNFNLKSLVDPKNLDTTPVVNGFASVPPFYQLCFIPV

For `Oc1ccc(CC2NCCc3cc(O)c(O)cc32)cc1` (stereo not given), the Potency entry in experiment [1], in experiment [2], in experiment [3], in experiment [4] and in experiment [5] was “inactive” in each case.

For the compound `CCOC(=O)C1=C(N)Oc2ccc(Cl)cc2C1C(C#N)C(=O)OCC` (stereo not given), the Potency result in experiment [1], in experiment [4] and in experiment [5] was “inactive” each time. Besides, the Potency in experiment [2] was 16.9 µM (active); in experiment [3] it was 10.7 µM (active).

Take `N#Cc1cc(-c2n[nH]c(-c3ccncc3)n2)ccn1`: the Potency result in experiment [1], in experiment [2], in experiment [4] and in experiment [5] was “inactive” in each case. Also, the Potency in experiment [3] is 1.51 µM (active).

As to `CCCN1CCC[C@@H](c2cccc(S(C)(=O)=O)c2)C1`, the Potency entry in experiment [1], in experiment [3], in experiment [4] and in experiment [5] was “inactive” each time. Further, the Potency in experiment [2] is 15.1 µM (active).

For the compound `COc1cc2nc(=NC(=O)c3cccnc3)n3c(c2cc1OC)NCC3`, the Potency entry in experiment [1], in experiment [2] and in experiment [3] was “inactive” in each case. For the same compound, the Potency in experiment [4] is 4.59 µM (active); in experiment [5], 5.15 µM (active).

With `Cc1cc(-c2nncc3c(C(C)(C)C)c(OCc4ncnn4C)nn23)no1`, the Potency entry in experiment [1], in experiment [2], in experiment [4] and in experiment [5] was “inactive” each time. Further, the Potency in experiment [3] is 3.01 µM (active).

For the compound `O=C(Nc1ccccc1)Nc1ccc(-c2ccc(C(=O)C3CCCC3C(=O)O)cc2)cc1` (stereo not given), the Potency entry in experiment [1], in experiment [2], in experiment [4] and in experiment [5] was “inactive” each time. In addition, the Potency in experiment [3] is 16.9 µM (active).

`CC(=O)Nc1cccc2c1c(Sc1ccc(Cl)cc1)c(C)n2CC(=O)O`: the Potency result in experiment [1], in experiment [2], in experiment [4] and in experiment [5] was “inactive” in each case. In addition, the Potency in experiment [3] was 13.5 µM (active).

Regarding `Cc1ccc(-n2nc(C(C)(C)C)cc2NC(=O)Nc2cc(COc3cccnc3)[nH]n2)cc1`, the Potency result in experiment [1] is “inactive”. Further, the Potency in experiment [2] is 15.1 µM (active); in experiment [3], 7.56 µM (active); in experiment [4], 18.3 µM (active); in experiment [5], 9.16 µM (active).

`COc1cccc(OC)c1-c1ccc(C[C@H](NC(=O)c2c(Cl)cccc2Cl)C(=O)O)cc1`: the Potency result in experiment [1], in experiment [2], in experiment [4] and in experiment [5] was “inactive” in each case. The Potency in experiment [3] was 13.5 µM (active).

On to `COc1ccc(CC(=O)NCc2ccccc2-c2ccccc2C(=O)NCCc2cccnc2)cc1`, for which the Potency result in experiment [1], in experiment [4] and in experiment [5] was “inactive” in each case. The Potency was 10.7 µM (active) in experiment [2] and 2.68 µM (active) in experiment [3].

Turning to `NC1=NC2(c3cc(NC(=O)c4ccc(F)cn4)ccc3F)COCC2CS1` (stereo not given), the Potency entry in experiment [1], in experiment [4] and in experiment [5] was “inactive” in each case. Further, the Potency is 4.77 µM (active) in experiment [2] and 9.52 µM (active) in experiment [3].

With `COc1ccc(C(=O)NCc2cc(C(C)C)no2)cc1OC1CCN(C)CC1`, the Potency entry in experiment [1], in experiment [2], in experiment [3], in experiment [4] and in experiment [5] was “inactive” throughout.

For the compound `COc1ccccc1Oc1c(NS(=O)(=O)c2ccc(C)cn2)nc(-c2ccncc2)nc1OC`, the Potency result in experiment [1], in experiment [2], in experiment [4] and in experiment [5] was “inactive” each time. Besides, the Potency in experiment [3] is 26.8 µM (active).

`Cc1cccc(NC(=O)CN2CCC(c3ccccn3)CC2)c1`: the Potency result in experiment [1], in experiment [4] and in experiment [5] was “inactive” in each case. Moreover, the Potency in experiment [2] is 13.5 µM (active); in experiment [3], 3.38 µM (active).

On to `CC1(C)Oc2ncnc(N)c2N=C1c1ccc(C2CCC(CC(=O)O)CC2)cc1` (stereo not given), for which the Potency entry in experiment [1], in experiment [2], in experiment [3], in experiment [4] and in experiment [5] was “inactive” throughout.

As for `CN1CCN(c2nc(-c3ccc(C(=O)NC4(C(=O)NCC#N)CCCCC4)cc3)cs2)CC1`, the Potency entry in experiment [1], in experiment [2], in experiment [4] and in experiment [5] was “inactive” throughout. Moreover, the Potency in experiment [3] is 12 µM (active).

On to `CCC[C@H](N[C@@H](C)C(=O)N1[C@H](C(=O)O)C[C@@H]2CCCC[C@@H]21)C(=O)O`, for which the Potency entry in experiment [1], in experiment [2], in experiment [3], in experiment [4] and in experiment [5] was “inactive” each time.

On to `COc1ccnc(CCc2nc3ncccc3[nH]2)c1`, for which the Potency result in experiment [1], in experiment [2], in experiment [3], in experiment [4] and in experiment [5] was “inactive” in each case.

Turning to `CCCCCC(=O)N1CCC[C@H]1C(=O)N[C@@H](Cc1ccc(O)cc1)C(=O)OC` (Hexanoyl-Pro-Tyr-OMe), the Potency result in experiment [1], in experiment [2], in experiment [4] and in experiment [5] was “inactive” throughout. Also, the Potency in experiment [3] is 2.39 µM (active).

For the compound `Cn1c2ccc(NC(=O)c3ccccc3)cc2c(=O)n2nc(C(=O)O)cc12`, the Potency result in experiment [1], in experiment [2], in experiment [3], in experiment [4] and in experiment [5] was “inactive” throughout.

`CCOc1nc2c(N)ncnc2n1CC`: the Potency result in experiment [1], in experiment [2], in experiment [3], in experiment [4] and in experiment [5] was “inactive” throughout.

In the case of `CCCCS(=O)(=O)NC(Cc1ccc(OCCCCC2CCNCC2)cc1)C(=O)O` (stereo not given), the Potency result in experiment [1], in experiment [2], in experiment [3], in experiment [4] and in experiment [5] was “inactive” throughout.

Turning to `Cc1ccc2[nH]c(=O)c(C3=NN(C(=O)CCC(=O)O)C(c4ccc(Br)cc4)C3)c(-c3ccccc3)c2c1` (stereo not given), the Potency result in experiment [1], in experiment [2], in experiment [4] and in experiment [5] was “inactive” each time. Besides, the Potency in experiment [3] was 26.8 µM (active).

On to `Cc1onc(-c2ccccc2Cl)c1C(=O)N(C)c1ccc(Cl)cc1`, for which the Potency result in experiment [1], in experiment [2], in experiment [4] and in experiment [5] was “inactive” throughout. Further, the Potency in experiment [3] is 13.5 µM (active).

With `CCOc1ncc(S(=O)(=O)N2CCN(CC)CC2)cc1-c1nc2c(CC)n(CCOC)nc2c(=O)[nH]1`, the Potency result in experiment [1], in experiment [2], in experiment [4] and in experiment [5] was “inactive” throughout. Moreover, the Potency in experiment [3] is 10.7 µM (active).
